Sampled rows, rich in hits. Any-hit rate of the full collection: about 20%.
HCMV inh – blocks human cytomegalovirus replication | AID 1259415 | HFF cells, HCMV-luciferase reporter, 72 h; hits give low values | 410,000 compounds, 4.5% hits | activity change, negative = inhibition, % at 57.5 µM; in the data active = activity change below about -60%; inconclusive = no clear call, values can overlap the other calls; inactive = above about -39%
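HFF cells seeded 16 h at 37C, treated with compounds, infected with luciferase-reporter HCMV at MOI 1 PFU/cell; luciferase read at 72 h post infection, normalized to buffer-only and Salinomycin controls.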
Pf growth 96h – P. falciparum growth inhibition at 96 hour, primary screen for plastid delayed-death inhibitors. P. falciparum luciferase reporter growth, 96 h. 320,000 compounds, 6.9% hits. Potency, µM (doses to about 28.7 µM), hits mostly inhibitors
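96 h incubation, 37 C, 5% CO2, of luciferase-reporter P. falciparum-infected RBCs (2% hematocrit, 0.05% parasitemia final) with test compounds; endpoint luminescence.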
CHX counter – counter-screen hit for Shiga toxin inhibitors, cycloheximide | cell reporter, cycloheximide protein synthesis inhibition counterscreen | max response, % | 300,000 compounds, 12% hits | AID 2314; in the data active = max response mostly above about 13%, no sharp cut-off; inactive = mostly below about 14%; also: read at 38.3 µM for the half of the compounds with a filed dose
Pf growth 48h – inhibits P. falciparum growth in the first generation, 48 h | P. falciparum luciferase growth in erythrocytes, 48 h | Potency, µM (doses to about 28.7 µM), most hits filed as inhibitors | 310,000 compounds, 5.9% hits | AID 504832
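A one-generation exposure of luciferase-tagged malaria parasites in RPMI 1640/Albumax erythrocyte culture, 37 C and 5% CO2. Inhibition is inferred from decreased luminescence after adding detection reagent.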
Shiga inhibitor – blocks Shiga toxin action in Vero cells | Vero cells, Shiga toxin protein synthesis inhibition reporter | 290,000 compounds, 9.2% hits | inhibition, % at 38.7 µM; in the data active = inhibition mostly above about 28%, no sharp cut-off; inactive = mostly below about 43%
Of the large screens only hits and unclear results are named; the others gave an inactive call. Unless noted, calls follow the shape of the dose curve; as a rule, active = well fitted inhibition curve with a large enough effect; inconclusive = small, poorly fitted or top-dose-only effect, or another doubt; inactive = no such curve, though single readings can be large or run the other way.

Cc1ccc(CSc2nnc(-c3cccs3)n2C)cc1	Pf growth 48h 12µM
O=C(CCCCN1CCCCC1)c1ccc2c(c1)Cc1ccccc1-2	Pf growth 48h 5.2µM
C=C(C)C(=O)N1CC2(CC(c3cccc(NC(=O)CCCCC)c3)=NO2)C[C@H]1C(N)=O (some centres not stated)	none
COC(=O)CC1C(=O)NCCN1C(=S)Nc1ccc(F)cc1 (configuration not stated)	Pf growth 96h 3.7µM
CS(=O)(=O)N(CC(=O)NCc1ccc2c(c1)OCO2)Cc1ccccc1	Pf growth 96h inconclusive
CCOC(=O)C1=C(COC(=O)/C=C/c2ccco2)NC(=O)NC1C (configuration not stated)	none (no result: CHX counter, Shiga inhibitor)
CC(C)(C)OC(=O)N1CCC(c2c(C(=O)NCc3cccs3)cnn2-c2ccc(F)cc2F)CC1	none (no result: Pf growth 96h, CHX counter, Pf growth 48h, Shiga inhibitor)
COc1ccc(OC)c(NC(=O)COC(=O)c2c3c(nc4ccccc24)CCCC3)c1	Pf growth 48h 8.28µM (no result: Pf growth 96h)
